PubChem BioAssay
Several values for one entry are separate records, joined by “and”; a condition that tells them apart may be missing. Identical values can stand only once. Activity calls are given as the source filed them.

Legend:
Albumin (Bos taurus) = Albumin (Bos taurus) (UniProt P02769); test: compounds binding labelled BSA control protein – biochemical, small-molecule microarray, Alexa647 label, 635/667 nm fluorescence, artefact control for SMM control protein annotation, profiling panel (AID 1118); settings: BSA-A647 binding, fluorescence 635 nm, higher = more signal;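 also: score merges 667 nm emission intensity and signal-to-noise per printed compound spot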
[1] = probe aXIP binding to arrayed compounds – biochemical, NeuroSMM set, 635/667 nm fluorescence, primary screen (AID 1119); settings: small-molecule microarray, higher = more signal, called active from +8 up or from −8 down;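 also: probe is the protein aXip251-270 applied at 1 µg/mL to compound-printed slides; binding of probe to printed compounds measured as 667 nm fluorescence plus signal to noise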
[2] = probe aNOTCH3 binding on compound microarray – biochemical, small-molecule microarray, 635/667 nm fluorescence, primary screen (AID 1120); settings: higher = more signal;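 also: probe is a biotin-tagged antibody raised against NOTCH3 rather than NOTCH3 protein; score merges spot fluorescence near 667 nm with spot signal to noise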
[3] = probe aNOTCH2 binding on compound microarray – biochemical, small-molecule microarray, 635/667 nm fluorescence, primary screen (AID 1121); settings: higher = more signal;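 also: score merges feature fluorescence read at 667 nm with its signal to noise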
[4] = target: Carbonic anhydrase 2 (Homo sapiens) (UniProt P00918); test: compounds binding carbonic anhydrase 2 – biochemical, small-molecule microarray, Alexa647-labelled CAII, profiling panel (AID 1122); settings: CAII-A647 binding fluorescence, higher = more signal
[5] = COS7 lysate on small-molecule microarray, probe aHis, 635 nm (AID 1123); settings: COS7 cell lysate, fluorescence, higher = more signal;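 also: z-score combines 667nm fluorescence intensity with signal-to-noise per printed compound spot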
[6] = probe aLAP1 signal on lysate-treated microarray – cell lysate, small-molecule microarray, COS7 lysate, primary screen (AID 1124); settings: probe aLAP1, fluorescence, higher = more signal;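 also: lysate comes from COS7 cells expressing LAP1 and is applied at 0.3 µg/mL; score merges spot fluorescence near 667 nm with signal-to-noise over triplicate slides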
Sam68 (KHDRBS1) = test: compounds binding KHDRBS1 protein – biochemical, small-molecule microarray, 635 nm fluorescence, primary screen (AID 1125); settings: higher = more signal;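 also: score merges 667 nm channel intensity with signal to noise over triplicate slides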
[7] = test system: Chordin-like protein 2 (CHRDL2); test: compounds binding chordin-like 2 – biochemical, small-molecule microarray, 635 nm fluorescence, primary screen (AID 1126); settings: fluorescence 635 nm, higher = more signal;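 also: printed compound slides probed with Chrdl2 protein at 4 µg/mL for 1 h at 4 C; score merges 667 nm emission intensity with signal to noise over three replicate slides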
[8] = target: Concanavalin-A (Canavalia ensiformis) (UniProt P02866); test: compounds binding concanavalin A lectin – biochemical, small-molecule microarray, Alexa647 label, 635 nm, artefact control for SMM control protein annotation, primary screen (AID 1127); settings: ConA-A647 binding fluorescence, higher = more signal;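 also: z combines 667 nm emission intensity with signal-to-noise across three replicate slides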
[9] = compounds binding Alexa647 anti-His antibody – biochemical, small-molecule microarray, 635 nm fluorescence, artefact control for SMM control protein annotation, primary screen (AID 1128); settings: higher = more signal;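 also: score merges feature fluorescence with signal-to-noise for each printed compound spot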
[10] = test system: Human papillomavirus type 1a E7 protein (residues 1-88); test: HPV1a E7 small-molecule binders, primary screen, biochemical, small-molecule microarray, residues 1-88, 635 nm (AID 1129); settings: small-molecule microarray binding, fluorescence 635 nm; higher = more signal
[11] = target: Focal adhesion kinase 1 (Homo sapiens) (UniProt Q05397); test: PTK2 protein binding on printed compound slides – biochemical, small-molecule microarray, 635/667 nm fluorescence, BSA, DTT, primary screen (AID 1130); settings: 635 nm fluorescence, higher = more signal;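 also: composite of spot emission at 667 nm and signal to noise over triplicate slides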
[12] = test system: Fibrinogen (Alexa647-labelled); test: Alexa647-fibrinogen binding to printed small molecules – biochemical, small-molecule microarray, 635/667 nm fluorescence, artefact control for SMM control-protein annotation, profiling panel (AID 1131); settings: fibrinogen-A647 binding fluorescence, higher = more signal;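 also: z-score merges 667 nm fluorescence with per-spot signal-to-noise over triplicate slides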
[13] = target: Follistatin (Homo sapiens) (UniProt P19883); test: FST protein binding to printed compounds – biochemical, small-molecule microarray, 635/667 nm fluorescence, primary screen (AID 1132); settings: 635 nm fluorescence, higher = more signal
[14] = target: Fibroblast growth factor 2 (Homo sapiens) (UniProt P09038); test: basic fibroblast growth factor binding to printed compounds – biochemical, small-molecule microarray, 635/667 nm fluorescence, primary screen (AID 1133); settings: FGF2, fluorescence 635/667, higher = more signal
[15] = JC-1 mitochondrial potential readout, lung cancer cells – cell-based, A549, JC-1 fluorescence, basal, 24 h, 100 nL, profiling panel (AID 1138); settings: higher = more signal;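 also: A549 lung adenocarcinoma cells under basal conditions with no added stimulus; test concentration not given here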
Lefty1 = Lefty1 protein binding to printed compounds – biochemical, small-molecule microarray, 635/667 nm fluorescence, primary screen (AID 1139); settings: fluorescence 635/667, higher = more signal
[16] = test system: wheat germ agglutinin (Triticum aestivum), Alexa647-labelled; test: Alexa647-WGA lectin binding to printed small molecules – biochemical, small-molecule microarray, 635/667 nm fluorescence, artefact control for SMM control-protein annotation, profiling panel (AID 1140); settings: WGA-A647 binding, 635 nm fluorescence, higher = more signal;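 also: score merges 667 nm feature emission with signal to noise over triplicate slides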
[17] = target: Luciferin 4-monooxygenase (Photinus pyralis) (UniProt P08659); test: inhibition of purified Photinus pyralis luciferase – biochemical, luminescence, purified enzyme, 2006 set, primary screen (AID 1141); settings: purified firefly luciferase, SteadyGlo luminescence, 30 min; higher = more signal, called active from +8 up or from −8 down;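 also: cell-free assay with purified firefly luciferase at 100 ng per well in PBS; test concentration not given here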
Chain of Luciferin 4-monooxygenase (Photinus pyralis) (P08659 whole entry, looked up): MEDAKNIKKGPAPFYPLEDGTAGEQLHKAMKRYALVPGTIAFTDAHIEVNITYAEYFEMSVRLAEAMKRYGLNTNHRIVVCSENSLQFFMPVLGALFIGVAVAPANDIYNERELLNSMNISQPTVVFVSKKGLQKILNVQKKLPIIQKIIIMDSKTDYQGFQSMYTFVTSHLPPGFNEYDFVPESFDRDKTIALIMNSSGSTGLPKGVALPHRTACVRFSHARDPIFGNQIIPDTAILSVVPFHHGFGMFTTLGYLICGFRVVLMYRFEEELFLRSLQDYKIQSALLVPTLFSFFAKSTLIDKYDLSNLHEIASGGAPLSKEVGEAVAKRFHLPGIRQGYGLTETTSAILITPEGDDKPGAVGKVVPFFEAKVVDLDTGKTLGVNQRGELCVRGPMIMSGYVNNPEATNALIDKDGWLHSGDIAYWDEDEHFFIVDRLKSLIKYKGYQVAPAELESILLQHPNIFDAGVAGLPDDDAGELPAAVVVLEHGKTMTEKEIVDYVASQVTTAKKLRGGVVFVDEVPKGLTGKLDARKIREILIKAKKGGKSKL

Chain of Follistatin (Homo sapiens) (P19883 whole entry, looked up): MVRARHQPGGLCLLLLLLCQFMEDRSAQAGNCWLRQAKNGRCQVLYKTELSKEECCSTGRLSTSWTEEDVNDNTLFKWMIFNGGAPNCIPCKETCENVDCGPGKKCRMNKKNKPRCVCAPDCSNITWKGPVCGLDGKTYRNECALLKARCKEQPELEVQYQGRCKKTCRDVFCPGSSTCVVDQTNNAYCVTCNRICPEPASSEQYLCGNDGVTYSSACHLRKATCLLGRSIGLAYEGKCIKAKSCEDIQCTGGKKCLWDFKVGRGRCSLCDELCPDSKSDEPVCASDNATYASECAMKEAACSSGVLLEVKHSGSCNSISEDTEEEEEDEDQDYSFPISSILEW
Chain of Concanavalin-A (Canavalia ensiformis) (P02866 whole entry, looked up): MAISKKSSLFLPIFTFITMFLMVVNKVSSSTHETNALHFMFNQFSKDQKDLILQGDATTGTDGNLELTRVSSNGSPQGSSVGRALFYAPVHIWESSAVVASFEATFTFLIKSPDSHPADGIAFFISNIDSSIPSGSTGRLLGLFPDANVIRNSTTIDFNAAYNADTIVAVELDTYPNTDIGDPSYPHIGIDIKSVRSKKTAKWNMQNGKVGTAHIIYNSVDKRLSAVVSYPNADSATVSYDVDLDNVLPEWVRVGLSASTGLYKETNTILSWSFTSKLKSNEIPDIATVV
Chain of Albumin (Bos taurus) (P02769 whole entry, looked up): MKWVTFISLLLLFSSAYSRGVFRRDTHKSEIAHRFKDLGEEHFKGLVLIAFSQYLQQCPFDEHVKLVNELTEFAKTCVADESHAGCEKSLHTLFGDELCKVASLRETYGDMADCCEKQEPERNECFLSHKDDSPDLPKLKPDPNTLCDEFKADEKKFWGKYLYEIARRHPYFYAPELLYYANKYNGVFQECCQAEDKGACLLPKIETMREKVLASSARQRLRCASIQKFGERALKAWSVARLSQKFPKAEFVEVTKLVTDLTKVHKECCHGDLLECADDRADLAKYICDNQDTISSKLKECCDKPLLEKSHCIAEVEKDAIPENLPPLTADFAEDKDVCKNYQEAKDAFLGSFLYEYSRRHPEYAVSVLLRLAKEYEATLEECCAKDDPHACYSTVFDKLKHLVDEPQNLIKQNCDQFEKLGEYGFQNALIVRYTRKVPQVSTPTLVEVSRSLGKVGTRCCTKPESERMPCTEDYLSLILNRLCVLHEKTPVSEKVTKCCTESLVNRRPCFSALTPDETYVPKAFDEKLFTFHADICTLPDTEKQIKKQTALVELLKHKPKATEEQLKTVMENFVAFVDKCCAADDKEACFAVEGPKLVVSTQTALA
Chain of Focal adhesion kinase 1 (Homo sapiens) (Q05397 whole entry, looked up): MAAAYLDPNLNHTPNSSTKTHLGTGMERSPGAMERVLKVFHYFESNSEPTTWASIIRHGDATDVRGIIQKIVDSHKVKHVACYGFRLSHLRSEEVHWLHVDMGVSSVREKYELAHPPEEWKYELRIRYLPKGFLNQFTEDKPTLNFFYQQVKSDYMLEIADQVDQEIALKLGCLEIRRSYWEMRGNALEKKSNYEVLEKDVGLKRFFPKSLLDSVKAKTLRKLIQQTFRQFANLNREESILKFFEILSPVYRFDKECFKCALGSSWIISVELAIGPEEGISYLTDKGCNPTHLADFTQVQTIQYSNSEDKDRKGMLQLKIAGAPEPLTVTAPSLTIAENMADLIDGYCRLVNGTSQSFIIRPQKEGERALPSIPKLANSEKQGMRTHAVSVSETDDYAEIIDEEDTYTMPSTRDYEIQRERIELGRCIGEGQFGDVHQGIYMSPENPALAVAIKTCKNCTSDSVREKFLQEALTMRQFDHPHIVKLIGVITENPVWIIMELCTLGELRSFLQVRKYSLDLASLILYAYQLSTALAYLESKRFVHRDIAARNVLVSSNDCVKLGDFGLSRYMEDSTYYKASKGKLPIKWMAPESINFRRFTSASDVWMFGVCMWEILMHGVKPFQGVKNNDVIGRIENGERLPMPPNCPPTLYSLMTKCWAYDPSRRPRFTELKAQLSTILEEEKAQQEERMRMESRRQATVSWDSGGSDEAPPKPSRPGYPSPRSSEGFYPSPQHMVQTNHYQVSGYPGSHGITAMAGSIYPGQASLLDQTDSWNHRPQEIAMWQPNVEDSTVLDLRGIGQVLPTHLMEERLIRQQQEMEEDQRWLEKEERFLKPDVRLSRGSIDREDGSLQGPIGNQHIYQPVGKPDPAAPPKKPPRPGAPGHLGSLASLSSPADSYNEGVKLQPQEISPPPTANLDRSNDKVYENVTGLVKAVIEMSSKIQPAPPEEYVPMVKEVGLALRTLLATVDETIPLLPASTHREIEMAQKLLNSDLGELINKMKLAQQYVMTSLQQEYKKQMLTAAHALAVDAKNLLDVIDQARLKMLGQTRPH
Chain of Fibroblast growth factor 2 (Homo sapiens) (P09038 whole entry, looked up): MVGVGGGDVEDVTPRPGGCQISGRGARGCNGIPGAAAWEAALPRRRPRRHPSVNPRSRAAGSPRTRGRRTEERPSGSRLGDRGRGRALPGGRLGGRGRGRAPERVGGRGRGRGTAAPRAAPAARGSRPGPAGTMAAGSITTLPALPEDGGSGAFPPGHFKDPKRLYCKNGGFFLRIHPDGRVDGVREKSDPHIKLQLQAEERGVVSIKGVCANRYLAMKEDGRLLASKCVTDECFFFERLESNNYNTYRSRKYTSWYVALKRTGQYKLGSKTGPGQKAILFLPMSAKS

SMILES | composite z-score (Albumin (Bos taurus)) | composite Z-score [1] | composite z-score [2] | composite z-score [3] | composite z-score [4] | composite z-score [5] | composite z-score [6] | composite z-score (Sam68 (KHDRBS1)) | composite z-score [7] | composite z-score [8] | composite z-score [9] | composite z-score [10] | composite z-score [11] | composite z-score [12] | composite z-score [13] | composite z-score [14] | z-score [15] | composite z-score (Lefty1) | composite z-score [16] | z-score [17]
C=CCN(CCCCC)C(=O)C1N(CCCCCCO)C(=O)C2C(C(=O)O)C3C=CC21O3 (stereo not given) | -1.03 and 0.785 | 0.207 (inactive) and 0.382 (inactive) | -0.374 and -0.327 | 0.316 and -0.193 | 0.85 and 0.83 | 0.66 and 0.309 | 0.752 and -0.289 | -0.408 and -1.45 | -3.13 and -1.54 | -0.556 and -1.47 | -2.31 and 0.41 | -0.813 and -0.519 | -0.687 and -0.922 | -1.63 and -1.36 | -2.64 and -1.13 | -2.25 and -2.14 | -0.194 and 0.588 | -1.55 and -1.07 | -1.8 and -0.883 | 0.0975 (inactive) and -0.324 (inactive)
CCCNC(=O)OC[C@H]1O[C@H](CCON=C(C)CCC(=O)OC[C@H]2O[C@H](C#Cc3ccccc3)C=C[C@@H]2Oc2ccc(C)cc2)C=C[C@@H]1Oc1ccc(OC)cc1 | -0.22 | 0.212 (inactive) | -0.158 | -0.141 | -0.29 | -0.324 | -0.141 | -1.22 | -0.288 | 0.154 | 0.0888 | -0.216 | -0.17 | -0.185 | -0.437 | -0.251 | -0.611 | 0.0233 | -0.26 | 1.41 (inactive)
CC(C)OC(=O)C=C1C[C@@H](c2ccccc2)O[C@@H](c2ccccc2)O1 | 0.799 and 0.915 | 0.417 (inactive) and 0.224 (inactive) | 0.168 and 0.308 | -0.029 and 0.0219 | 0.749 and 0.727 | 2.74 and 1.87 | 0.809 and 0.779 | 1.33 and 1.3 | 0.0745 and 0.626 | 1.02 and 1.09 | 0.871 and 1.47 | 1.23 and 1.25 | 0.255 and 0.796 | 0.977 and 0.962 | 1.26 and 1.31 | 1.42 and 1.02 | 1.55 and 0.229 | 1.11 and 1.31 | 0.824 and 1.3 | 0.992 (inactive) and -0.692 (inactive)
CC(C)OC(=O)C=C1C[C@@H](c2cccc(C(F)(F)F)c2)O[C@@H](c2cccc(C(F)(F)F)c2)O1 | 0.516 and 0.8 | -0.313 (inactive) and -0.0102 (inactive) | -0.166 and -0.257 | -0.0597 and -0.118 | 0.407 and 0.738 | 2.3 and 0.841 | 1.56 and 0.103 | -0.167 and 1.11 | -0.24 and -0.619 | 0.711 and 1.06 | 0.143 and 0.877 | 1.17 and 0.699 | 0.805 and 0.224 | 0.795 and 0.302 | -0.618 and -1.57 | -0.496 and -0.841 | 1.52 and 2.59 | -0.392 and -0.925 | 0.627 and 0.443 | -0.864 (inactive) and 0.747 (inactive)
C[C@@H]1CN2[C@@H](CC[C@@H](C)[C@@H]2c2ccc(Br)cc2)C(=O)O1 | -0.66 and 0.877 | -0.139 (inactive) and 0.204 (inactive) | 0.0357 and -0.0363 | -0.0515 and -0.221 | -0.366 and -0.303 | -0.513 and 0.437 | 0.39 and 0.146 | -1.57 and 0.0639 | 0.261 and 0.559 | -0.0782 and -0.252 | 0.513 and -0.557 | -1.13 and 0.142 | -0.0732 and 0.591 | -0.459 and -0.964 | -0.138 and 0.0634 | 0.0798 and 0.44 | 1.14 and 1.07 | -0.0013 and 0.133 | -0.556 and 0.125 | -0.678 (inactive) and -1.36 (inactive)
